Experimental data: PubChem BioAssay
Where “and” joins values, the source holds several entries; their conditions need not be identical. Equal entries are not always repeated. A number with no mark means an inactive call. Calls of active or inactive are those of the source. Rule as the data show it: active = inhibition above about 83%; inactive = the rest.

Assay: HD-MB03 medulloblastoma cell growth inhibition, synergistic combos for chromothripsis tumors, BGB or cisplatin IC20 combos (AID 1671455);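 also: 0% = vehicle DMSO and 100% = high DMSO as cytotoxic control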
Settings: HD-MB03 medulloblastoma cells, at 0.5 µM, stronger effect = higher value
`COc1ccccc1S(=O)(=O)Nc1ccc2c(c1)CN(C)C(=O)N2` showed an inhibition of -5.44%.
With `Cc1cc(C#N)cc(C)c1Oc1nc(Nc2ccc(C#N)cc2)nc(N)c1Br` the inhibition was -1.6%.
With `Nc1ncn(C2OC(CO)C(O)C2O)c(=O)n1` (centres undefined) the inhibition was 2.06%.
With `Cc1cc(C)c(Nc2ccnc(Nc3ccc(C#N)cc3)n2)c(C)c1` the inhibition was -17.9%.
For `COc1ccc(CC(N)C(=O)NC2C(CO)OC(n3cnc4c(N(C)C)ncnc43)C2O)cc1` (centres undefined), the inhibition was 87.7% (active) and 99.6% (active).
In the case of `O=c1ccn(C2OC(CO)C(O)C2O)c(=O)[nH]1` (centres undefined), the inhibition was 6.18% and -13.5%.
With `CC=C1NC(=O)C2CSSCCC=CC(CC(=O)NC(C(C)C)C(=O)N2)OC(=O)C(C(C)C)NC1=O` (centres undefined) the inhibition was 99.8% (active) and 99.9% (active).
For `CN(C)CC(=O)Nc1ccc2[nH]c(=O)c3ccccc3c2c1`, the inhibition was -0.31% and -9.88% and -18.4%.
In the case of `CC1OC(n2cc(F)c(=O)[nH]c2=O)C(O)C1O` (centres undefined), the inhibition was -15.3%.
With `Nc1ccn(C2OC(CO)C(O)C2(F)F)c(=O)n1` (centres undefined) the inhibition was 92.5% (active) and 91.3% (active).
In the case of `Cc1cn(C2CC(N=[N+]=[N-])C(CO)O2)c(=O)[nH]c1=O` (centres undefined), the inhibition was -21.5% and -4.43%.
With `CC(C=CC(=O)NO)=CC(C)C(=O)c1ccc(N(C)C)cc1` (centres undefined) the inhibition was 89% (active).
`NC(=S)NN=Cc1ncccc1N` showed an inhibition of -11.3%.
For `CC(C)(C#N)c1ccc(N2C(=O)OCc3cnc4ccc(-c5cnc6ccccc6c5)cc4c32)cc1`, the inhibition was -11.6%.
